# Bioassay records as filed in PubChem.
# Only some compounds are listed: those with a hit (about 11% of all), similar ones and a draw of the others.
# USP28 block: inhibitors of human USP28 deubiquitinase. purified USP28, Ub-rhodamine cleavage fluorescence, 30 min. 47,000 tested, 3% active. inhibition, % at 25 µM
# USP17 block: inhibitors of human USP17 deubiquitinase. AID 1645855, 2021. 47,000 tested, 6.5% active. purified USP17, Ub-rhodamine cleavage fluorescence, 3 h. Ubiquitin carboxyl-terminal hydrolase 17-like protein 5 (Homo sapiens), A8MUK1. inhibition, % at 50 µM
# Target sequence (A8MUK1 whole entry, looked up): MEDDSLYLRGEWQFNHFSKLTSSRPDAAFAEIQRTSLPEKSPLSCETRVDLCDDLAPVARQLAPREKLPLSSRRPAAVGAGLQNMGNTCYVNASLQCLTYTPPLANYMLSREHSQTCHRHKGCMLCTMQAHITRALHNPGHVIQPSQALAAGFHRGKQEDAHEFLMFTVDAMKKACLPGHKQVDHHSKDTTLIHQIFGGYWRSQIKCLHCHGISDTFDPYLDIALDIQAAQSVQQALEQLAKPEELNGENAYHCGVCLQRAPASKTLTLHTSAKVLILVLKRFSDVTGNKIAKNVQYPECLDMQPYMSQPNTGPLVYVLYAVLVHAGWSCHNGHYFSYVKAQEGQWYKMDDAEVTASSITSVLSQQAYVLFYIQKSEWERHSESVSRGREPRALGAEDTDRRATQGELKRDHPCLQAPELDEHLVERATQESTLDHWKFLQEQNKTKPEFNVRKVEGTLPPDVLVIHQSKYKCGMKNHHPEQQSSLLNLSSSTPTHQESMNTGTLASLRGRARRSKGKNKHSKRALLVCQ
# OTUD3 block: inhibitors of human OTUD3 deubiquitinase. purified OTUD3, Ub-rhodamine fluorescence, 2 h. AID 1645858, 2021. 47,000 tested, 0.7% active. OTU domain-containing protein 3 (Homo sapiens), Q5T2D3. inhibition, % at 25 µM
# USP30 inh: inhibitors of human USP30 deubiquitinase | purified USP30, Ub-rhodamine cleavage fluorescence | inhibition, % at 25 µM | 47,000 tested, 5.3% active
# * marks the source's active call; other numbers are inactive results; i = inactive; / = not tested or not shown. Rule as the data show it: active = inhibition above about 30%; inactive = the rest.
SMILES,USP28 block,USP17 block,OTUD3 block,USP30 inh
O=C(C1CCN(S(=O)(=O)c2ccc(Cl)cc2)CC1)N1CCOCC1,-3,-11,-1,-4
Cc1noc(-c2cnc(NCc3cccc(F)c3)nc2-c2ccco2)c1C,24,13,5,14
Cc1nc(-c2ccccc2)sc1C(=O)Nc1ccc2cc[nH]c2c1,-9,14,-5,-9
O=C(NCc1ccccc1)Nc1cccc2ccccc12,19,84*,3,-5
CC(=O)Nc1cccc(Oc2nnnn2-c2ccccc2)c1,0,/,-7,2
COc1ccc(S(=O)(=O)c2nnn3c2nc(Nc2ccccc2)c2ccccc23)cc1,-52,-2,-30,-13
Cc1ccc(C(C)C(=O)N2CCc3nc4ccccc4c(=O)n3CC2)cc1 (centres undefined),10,14,16,30*
Cc1cccc(C(=O)OCC(=O)Nc2ccc3[nH]c(=O)[nH]c3c2)c1,48*,57*,32*,77*
COc1ccccc1C(=O)Nc1sc2c(c1-c1nc3ccccc3[nH]1)CCCC2,-19,8,-40,-75
COc1cc(/C=C/C23NC(=O)CCN2c2ccccc2C3(C)C)ccc1OCc1ccccc1 (centres undefined),-234,-140,-183,i
CC(=O)c1sc(NC(=O)/C=C/c2ccccc2)nc1-c1ccccc1,5,74*,3,0
N#Cc1cccc(NC(=O)Nc2cccn(Cc3ccc(F)cc3)c2=O)c1,74*,74*,4,38*
O=c1cc(-c2ccc(O)c(O)c2)oc2cc(O)cc(O)c12,99*,99*,101*,101*
Cc1cccc(NC(=O)CC2C(=O)N(C3CCCC3)c3nc4ccccc4n32)c1 (centres undefined),7,-5,6,13
O=C(NCC1CCCO1)c1cc2c(cn1)[nH]c1ccccc12 (centres undefined),34*,-38,-9,-59
CCN1C(=O)[C@@]2(c3ccccc31)[C@@H]1C(=O)N(c3cc(Cl)ccc3Cl)C(=O)[C@@H]1[C@@H]1CCCN12,-12,-12,-7,-40
Cc1noc(C)c1-c1ccc(S(=O)(=O)Nc2ccccc2)cc1,12,8,7,30*
CC(Sc1nnc(-c2ccccc2F)n1Cc1ccccc1)C(=O)N1CCc2ccccc21 (centres undefined),18,24,25,42*
O=C(Cn1nnc2ccccc21)Nc1nc2ccccc2s1,/,14,8,/
O=C(COc1ccc(Cl)cc1)NCc1nnc(SCC(=O)N2CCc3ccccc32)o1,3,24,9,40*
NC(=O)c1ccccc1OCC(=O)N1CCc2ccccc21,51*,62*,-7,76*
COc1ccc(OC)c(NC(=O)c2nc(C3CCC3)oc2C)c1,12,15,18,31*
Cc1nc(-c2ccccn2)sc1C(=O)Nc1cccc(C(=O)NC2CC2)c1,3,-12,-6,-15
Cc1nc(-c2cc(S(=O)(=O)N3CCCCC3)cn2C)sc1C(=O)N1CCCC1,-10,-5,0,-11
Clc1ccc2c(NCc3cccs3)ncnc2c1,34*,12,17,22
SMILES,USP28 block,USP17 block,OTUD3 block,USP30 inh
COc1ccc2c(c1)C[C@@H](c1cccnc1)N[C@H]2c1ccncc1,-4,1,-4,-3
Cc1cc2c(cc1S(=O)(=O)N1CCC(C(=O)NCc3ccco3)CC1)OCC(=O)N2,0,/,0,-37
Cc1ccc(C)c(-c2cc3c(=O)n(Cc4noc(CN5CCCCC5)n4)ccn3n2)c1,71*,-9,-15,-52
c1cncc(-c2nc(-c3ccc(-n4cccn4)nc3)no2)c1,0,0,-1,0
Nc1cc2nc3ccccc3oc-2cc1=O,6,45*,-2,-60
Cn1c(CCNC(=O)c2[nH]nc3c2CCc2ccccc2-3)nc2ccccc21,52*,78*,-7,-11
Cc1ccc(NC(=O)Nc2ccc(C)n(CC(=O)Nc3ccccc3)c2=O)cc1,/,89*,4,/
Cc1ccc(NC(=O)CNC(=O)c2cc3ccccc3o2)cc1F,3,-5,8,-9
COc1ccc(CCNC(=O)c2noc3c2CCc2sccc2-3)cc1OC,76*,52*,-7,-1
Cc1cccc(N2C(=O)N(Cc3cccc(F)c3)S(=O)(=O)c3cccnc32)c1,4,/,9,12
COc1cccc(C(=O)Oc2ccc3c(C)c(C)c(=O)oc3c2)c1,10,49*,10,13
Cc1cccc(-n2c(CN3CCN(C(=O)NC(C)C)CC3)nc3cccnc32)c1,-20,-22,-13,-115
Cc1ccc(C(=O)Nc2ccc(C)c(C)c2)c(C)c1,15,11,8,24
O=C(CCCCn1c(=O)[nH]c2ccccc2c1=O)Nc1cccc(Cl)c1,8,80*,18,20
COCCCNC(=O)c1ccc(Cn2c(=O)c3ccccc3n(CC(=O)Nc3ccc(OC)cc3OC)c2=O)cc1,/,75*,5,/
CCOc1ccc2nc(Nc3nc4c(c(-c5ccccc5)n3)CCCC4)nc(C)c2c1,-5,-27,-13,-17
CC1Cc2ccccc2N1C(=O)Cn1cnc2scc(-c3ccc(Cl)cc3)c2c1=O (centres undefined),-51,-41,-37,-173
CCn1cc2nc(SCC(=O)NC3CCCC3)n(Cc3ccc(C)cc3)c(=O)c2n1,12,63*,16,70*
CCC1Sc2cc(S(=O)(=O)CCC(=O)N3CCc4ccccc4C3)ccc2NC1=O (centres undefined),1,-12,-1,9
O=C(NC1CCCC1)c1cn(-c2ccccc2)nc1-c1ccc(F)cc1,8,7,3,4
O=C1CCSc2ccccc2N1Cc1ccccc1F,25,0,0,14
COc1ccc(CNC(=O)[C@H](CCSC)NC(=O)N2CCn3c2nc2ccccc23)cc1,-3,9,1,44*
Cc1ccccc1-n1ncc2c(=O)n(CC(=O)Nc3ccc4c(c3)OCCO4)cnc21,16,30*,12,10
COc1ccccc1C(=O)N1CCC2(CC1)c1ncc(-c3ccc(C)cc3)n1CCN2C,7,-3,4,20
O=C(c1cc(-c2ccccc2)nn1-c1ccccc1)N1CCN(C(=O)C2CCCO2)CC1 (centres undefined),14,9,5,37*
O=C(COc1ccc(Cl)cc1)N1CCc2cc3ccccc3nc21,2,65*,8,-14
Cc1cc(C)cc(-n2ccn3c(CCC(=O)Nc4ccc(F)cc4)nnc3c2=O)c1,16,22,19,49*
CCC1=C(c2ccc(C)cc2)S(=O)(=O)NC1=NCC(=O)NCc1ccccc1F,13,60*,10,27
CC(NC(=O)C1CCN(c2cc(N3CCOCC3)ncn2)CC1)c1ccccc1 (centres undefined),-4,-6,0,-16
